HIF-2a inh – HIF-2a inhibition. inhibition, % at 18.8 µM. 0.72% of 360,000 active. AID 624352. 786-0 RCC cells HIF-2a reporter, luciferase luminescence, overnight;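 active means inhibition of the luminescence signal of 40% or more relative to plate controls, in a single-dose primary screen at 18.75 µM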
CF NFkB block – cystic fibrosis NF-kB activation inhibition | KKLEB NF-kB-GFP reporter, PAF-induced, GFP fluorescence overnight | inhibition, % at 5 µM | 0.86% of 360,000 active;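 active means at least 50% inhibition at 5 µM, scaled per plate between neutral and stimulator controls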;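 further: PAF is a Pseudomonas aeruginosa culture filtrate used as stimulus; plate controls were PAF-stimulated DMSO wells for no effect and unstimulated DMSO wells for full effect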
TROY signal inh – blocks TROY-dependent signaling in reporter cells. Q293 LMP1-TROYcd NF-kB luciferase reporter, 4 h. inhibition, % at 10 µM. 0.98% of 360,000 active. AID 1347056;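 active means compounds whose plate-normalised and pattern-corrected inhibition of the luciferase reporter signal at the single screening dose is 50% or more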
KKLEB cytotox – reduces viability of KKLEB cystic fibrosis airway cells; 0.36% of 360,000 active; KKLEB CF airway cells viability, ATPlite luminescence, overnight; hits give low values; cells stimulated with P. aeruginosa culture filtrate; activity change (cytotoxicity), % at 5 µM;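 active means corrected activity change at or below -50% at 5 µM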
TWEAK-Fn14 inh – blocks TWEAK-Fn14 interaction in a reporter cell assay. TWEAK-stimulated Fn14 reporter cells, luciferase luminescence, 8 h. inhibition, % at 10 µM. 2% of 360,000 active; in the data active means inhibition above about 50%
Peg3 prom inh – Peg3 promoter activity inhibition; 1.7% of 360,000 active; inhibition, % at 20 µM; AID 588405; HeLa PEG-Prom luciferase reporter, luminescence, overnight;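 active means inhibition of at least 50% at 20 µM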
Mdm2 MdmX conf – confirmation of inhibitors of human Mdm2/MdmX interaction, set 2; shares compounds with HIF-2a inh; SaOS-2 split-luciferase Mdm2/MdmX complementation, luminescence; inhibition, % at 8 µM; 99% of 740 active;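 active means mean inhibition of the luminescence signal across two replicates at or above 26 percent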
HIF-2a inh conf – confirmation of HIF-2a inhibitors. shares compounds with HIF-2a inh. 786-0 RCC cells, HIF-2a luciferase reporter luminescence, overnight. inhibition, % at 18.8 µM. 56% of 1,800 active;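 active means mean inhibition across four replicates of at least 40 percent at the single tested concentration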
HIF-1a counter – HIF-1a inhibition counter-screen for HIF-2a hits | shares compounds with HIF-2a inh | 72% of 1,800 active | inhibition, % at 18.8 µM | MiaPaCa-2 HIF-1a luciferase reporter, desferoxamine, overnight;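 active means mean inhibition of the reporter signal across four replicates at the single tested dose of 50% or more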
An asterisk follows results filed as active; . = no result given. An excerpt weighted towards active compounds, which were near 4% of everything screened.

SMILES	HIF-2a inh	CF NFkB block	TROY signal inh	KKLEB cytotox	TWEAK-Fn14 inh	Peg3 prom inh	HIF-2a inh conf	HIF-1a counter	others
CCOc1ccc(N(CC(=O)N2CCOCC2)S(=O)(=O)c2ccc(Cl)cc2)cc1	5	-8	-9	-1	16	14	.	.
Cc1c(CCC(=O)O)c(=O)oc2cc(OCc3ccccc3Br)ccc12	78*	36	33	-13	24	2	92*	52*
O=C(NCCc1ccccc1)c1ccc2c(=O)[nH]c3c(C(=O)NCC4CCCO4)sc(=S)n3c2c1 (stereo not given)	-45	25	3	8	-3	-18	.	.
CC(C)C1C(=O)N(Cc2cn(CCC3OCCO3)nn2)CCS(=O)(=O)N1Cc1ccc(-c2ccccc2Cl)cc1 (stereo not given)	-6	18	31	1	48	27	.	.
Cc1ccc(-c2nc(NC(=O)c3nn(C)cc3[N+](=O)[O-])sc2C)cc1C	66*	23	19	-38	28	109*	1	105*	Mdm2 MdmX conf=100*
N#CC1c2ccccc2C=CN1C(=O)N(c1ccccc1)c1ccccc1 (stereo not given)	77*	45	39	6	94*	47	6	108*
COc1ccc(C(=O)/C(=C\c2ccco2)N2C=CC=CC2=C(C#N)C#N)cc1	96*	94*	-9	-87*	11	104*	.	.	Mdm2 MdmX conf=100*
Cc1c(CCC(=O)O)c(=O)oc2cc3oc4c(c3cc12)CCCC4	74*	-18	12	13	51*	-75	83*	47
C[C@@H](CO)NC(=O)c1nc[nH]c1C(=O)N[C@H](C)c1ccccc1	3	-35	-2	20	7	7	.	.
Cc1sc(NC(=O)CSc2nnc(N)s2)c(C#N)c1C	-11	-31	-3	-1	14	-27	.	.
CCOc1ccc(-c2cc(CCCC(=O)Nc3cc(OC)ccc3OC)no2)cc1	57*	-11	23	21	50	-38	79*	52*
S=C(c1ccc(-c2ccccc2)cc1)N1CCOCC1	86*	2	8	-11	50	23	89*	54*
CC(=O)N1C[C@H]2CON(C)[C@H]2C[C@H]1c1cccc(-c2ccc(C#N)cc2)c1	-17	-35	-9	17	6	6	.	.
CC(OC(=O)c1ccc(S(C)(=O)=O)c([N+](=O)[O-])c1)C(=O)NC1C2CC3CC(C2)CC1C3 (stereo not given)	93*	95*	49	-47	102*	95*	87*	100*
COc1cc2oc(=O)cc(-c3ccc(-c4ccc(CO)cc4)cc3)c2c(OC)c1OC	4	75*	44	-8	66*	-18	.	.	Mdm2 MdmX conf=83*
CCCCCc1ccc(OCCCC[n+]2ccccc2)c(CCCCC)c1	86*	49	37	-28	50*	95*	30	103*
O=c1c(-c2ccco2)nc2ccccc2n1C(c1ccccn1)c1nc2ccccc2[nH]1 (stereo not given)	-25	.	.	.	.	.	.	.
Cc1cc(SC#N)cc(C)c1NC(=O)CCl	46*	49	-21	-31	9	28	54*	26
Cc1ccn2c(C(C)O)nnc2c1 (stereo not given)	0	-11	12	14	-12	1	.	.
CCCC(=O)NC(c1cccs1)c1cc(Cl)c2cccnc2c1O (stereo not given)	10	-14	-2	5	0	45	.	.
CCC(C)(C)c1ccc(OCCCC[n+]2ccccc2)c(C(C)(C)CC)c1	25	62*	51*	-50*	79*	93*	.	.	Mdm2 MdmX conf=103*
O=C(CCN1C(=O)/C(=C/c2ccccc2Cl)SC1=S)NNC(=O)c1ccccc1O	13	-16	-1	-1	-26	21	.	.
Nc1c(N(C(=O)Nc2ccc(Cl)c(Cl)c2)C2CCCC2)c(=O)[nH]c(=O)n1Cc1ccccc1	40*	19	-10	-27	-14	48	11	103*
CN(C)Cc1c(O)ccc2c1O/C(=C\C=C\c1ccccc1)C2=O	11	8	21	14	25	21	.	.	Mdm2 MdmX conf=11
Cc1ccc(Cl)cc1NC(=O)c1cc2ccccc2cc1O	-143	51*	52*	-55*	47	2	.	.	Mdm2 MdmX conf=101*
SMILES	HIF-2a inh	CF NFkB block	TROY signal inh	KKLEB cytotox	TWEAK-Fn14 inh	Peg3 prom inh	HIF-2a inh conf	HIF-1a counter	others
O=C(NC1CCCC1)C(c1ccccc1)n1c(Cc2cc(F)cc(F)c2)nc2ccccc21 (stereo not given)	-8	.	.	.	.	.	.	.
CCOc1c(Br)cc(CNc2ccc(N3CCOCC3)cc2)cc1OC	-19	-1	35	-2	-1	-8	.	.
COc1cccc(/C=C(\C#N)c2nc3ccc(C)cc3[nH]2)c1OCC(=O)O	-7	-6	-25	6	1	10	.	.
CCNC(=S)NNC(=O)c1csc2c1CCC(C)C2 (stereo not given)	-77	-3	-14	5	-24	-66	.	.
Cc1ccc(C(NC(=O)NCCCN2CCOCC2)=C(Cl)Cl)cc1F	19	0	-12	2	29	20	.	.
CCN1/C(=C/c2cc[n+](CCCS(=O)(=O)[O-])c3ccccc23)Sc2ccccc21	8	-2	8	-7	18	16	.	.
CCCCn1c(N)c(N(CC)C(=O)c2c(C)noc2C)c(=O)[nH]c1=O	0	11	4	0	-25	3	.	.
Cc1ccnc(NC(=O)c2cccs2)c1	-174	1	-42	-1	-6	-196	.	.
COc1ccc(C(=O)NCCCn2nc(C)cc2C)cc1S(=O)(=O)N1CCOCC1	7	-2	-10	2	-13	-11	.	.
COCCN1C(=O)Cc2c1nc(N)c1c(N)nc(N3CCN(c4ccc(F)cc4)CC3)c(C#N)c21	11	-13	10	9	7	24	.	.
O=C(c1cc(Cl)nc2ccccc12)N1CCN(S(=O)(=O)c2cccc(F)c2)CC1	14	17	-4	6	-2	14	.	.
O=C(N/N=C\c1c(O)ccc2ccccc12)c1ccc(S(=O)(=O)N2CCCCC2)cc1	29	9	5	-35	-2	64*	.	.	Mdm2 MdmX conf=87*
C=CCS(=O)(=O)c1nc2ccccc2s1	88*	52*	0	-18	28	104*	-7	44
Cc1c(CCC(=O)N[C@@H](C)C(=O)O)c(=O)oc2c(C)c3oc4c(c3cc12)CCCC4	50*	-3	0	2	24	-36	60*	36
CCOC(=O)C1=CCC(c2cc3ccccc3[nH]2)NC1 (stereo not given)	-234	.	.	.	.	.	.	.

Assay outcomes as filed in PubChem.
